# Compound activity from PubChem BioAssay.
# In the library only some 1.6% were active in any assay of this set; here they are far more common.
# DYRK1A inh = blocks rat Dyrk1A kinase activity; 310,000 compounds, 0.43% hits; inhibition, % at 12.5 µM; ADP-Glo luminescence, NFATc1 peptide; Q63470; in the data active = inhibition above about 50%
# dFosB act-1 = mouse delta FosB homodimer activation | P13346 | purified delta FosB, TAMRA-CDK5 oligo fluorescence polarization; percent of positive-control signal above neutral wells | activation, % at 25 µM | 340,000 compounds, 0.99% hits;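 active = mean activation above about 17%, with every replicate also reaching it, limit read from the data, passing the limit was not always enough; inconclusive = only one of the two conditions met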
# Target sequence (P13346 whole entry, looked up): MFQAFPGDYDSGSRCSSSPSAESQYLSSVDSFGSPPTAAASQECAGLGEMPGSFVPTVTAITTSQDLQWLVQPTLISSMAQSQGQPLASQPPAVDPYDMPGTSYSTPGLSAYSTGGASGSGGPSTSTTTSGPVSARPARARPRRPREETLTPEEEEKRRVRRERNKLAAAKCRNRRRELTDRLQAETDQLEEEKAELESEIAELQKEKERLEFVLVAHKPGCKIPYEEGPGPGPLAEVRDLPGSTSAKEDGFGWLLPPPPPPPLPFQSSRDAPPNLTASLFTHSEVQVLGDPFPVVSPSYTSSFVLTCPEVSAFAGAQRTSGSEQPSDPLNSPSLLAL
# Bfl-1 A1 inh = inhibitors of the anti-apoptotic protein A1, read as caspase activation | MEF A1-2A-BIM cells, Caspase-Glo 3/7 luminescence, 3 h; percent of clofoctol response, vehicle zero | caspase activation, % (no concentration beside the values) | 330,000 compounds, 0.066% hits;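 active = over half of replicate activation scores above 10%, or exactly half above 10 with the replicate mean above 10; inconclusive = replicate mean below 10 yet half the replicates above 10; inactive = over half of replicates below 10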
# B2AR ag = agonists of human beta-2 adrenergic receptor inducing internalization; AID 504454; Am2.2-beta2AR cells, FAP receptor internalization, flow cytometry; 340,000 compounds, 0.43% hits; response, % (no concentration beside the values); P07550;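 active = response above a set limit, near 3 SD of response in nonfluorescent compounds, cut at about 42% in these data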
# dFosB act-2 = enhances mouse delta FosB homodimer binding to DNA. 2,400 tested, under 10 active. activation, % at 24.9 µM. purified delta FosB, TAMRA-CDK5 oligo fluorescence polarization; normalised: neutral wells 0, positive control 100. shares compounds with dFosB act-1;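 active = highest replicate activation at or above 34% and every replicate reaching that threshold; inconclusive = meets only one of the two criteria; inactive = meets neither criterion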;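 also: higher polarization means more probe DNA bound by delta FosB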
# Hits are given with their value; i = inactive; ? = inconclusive; nt = no result given.
SMILES,DYRK1A inh,dFosB act-1,Bfl-1 A1 inh,B2AR ag,dFosB act-2
O=C(/C=C/C=C/c1ccccc1)c1ccco1,i,i,i,i,nt
COc1ccc(Cl)cc1NC(=O)CSc1nc(NS(=O)(=O)c2ccc(C)cc2)cc(=O)[nH]1,i,28,i,i,i
O=C(N/N=C/C(Br)=C\c1ccccc1)c1cccs1,nt,nt,i,i,nt
[N-]=[N+]=NC[C@H](c1ccccc1)N1CCN(Cc2ccccc2)CCC1=O,i,i,i,i,nt
O=C(CNC(=O)c1ccccc1)NCCc1ccc(O)c(O)c1,i,i,i,i,nt
CC1(C)Nc2cccc3cccc(c23)N1,i,i,nt,i,nt
Cc1ccc(OCC(=O)Nc2ccc(S(=O)(=O)N3CCOCC3)cc2)c(C)c1,i,i,nt,i,nt
COc1cc(/C=C/C(=O)Nc2cccnc2)cc(OC)c1OC,i,18,i,i,i
Cc1ccccc1C(=O)O/N=C(\N)c1ccc([N+](=O)[O-])cc1,nt,i,i,i,nt
COc1ccccc1NC(=O)c1ccc(NC(=O)Cc2n[nH]c(=O)c3ccccc23)cc1,i,25,i,i,i
CSc1ccc(CN2CCN(S(=O)(=O)Cc3ccccc3)CC2)cc1,i,i,i,i,nt
Cc1cc(O)c(-c2n[nH]c3c2C(c2cccc(O)c2)N(Cc2cccnc2)C3=O)cc1Cl (stereo not drawn),i,23,i,nt,i
Cc1cc(C)c(NC(=O)Cn2nnc(C(=O)NCCc3ccccc3)c2N)c(C)c1,i,i,i,i,nt
CCN1C(=O)[C@H]2[C@@H](c3ccc(OC)cc3)N3C(=O)CN(CCOC)C(=O)[C@@]3(C)[C@H]2C1=O,i,i,i,i,nt
Cc1cc(C)cc(OCC(=O)Nc2nc(-c3cccnc3)cs2)c1,i,i,i,i,nt
CCOc1ccc(NC(=O)NNC(=O)c2cc3ccccc3cc2O)cc1,i,39,i,i,i
O=C(C1CN(C(=O)c2cc3cc(Cl)ccc3o2)c2ccccc2O1)N1CCCCC1 (stereo not drawn),i,i,i,i,nt
O=c1[nH]c(SCc2ccc(F)cc2)nc2c1cnn2-c1ccc(F)cc1,i,35,i,i,i
Cc1ccc(/C=N/NC(=O)c2nnn(-c3nonc3N)c2CSc2ccccc2)cc1,i,24,i,i,i
CCN(CC)C(=O)C1c2ccccc2Oc2ccccc21,i,i,i,i,nt
NS(=O)(=O)c1ccc(NC(=O)COC(=O)/C(=C/c2cccs2)c2cccs2)cc1,i,27,i,i,i
Cc1c(O)ccc2c(CN3CCN(C/C=C/c4ccccc4)CC3)cc(=O)oc12,i,18,i,i,i
COc1cccc(CNC(=O)C2CCC(CNc3nc(=S)[nH]c4ccccc34)CC2)c1 (stereo not drawn),i,37.5,i,i,i
CCc1ccc(Nc2n[n+](-c3ccccc3)c(-c3ccc(SC)cc3)s2)cc1,i,31,i,i,i
CC1=C(C(=O)Nc2cc(C(=O)N3CCN(c4cccc(C)c4C)CC3)ccc2C)SCCO1,nt,i,i,i,nt
SMILES,DYRK1A inh,dFosB act-1,Bfl-1 A1 inh,B2AR ag,dFosB act-2
Cc1ccc(S(=O)(=O)NCC(=O)OCC(=O)N(CCC#N)c2ccccc2)cc1,i,i,i,i,nt
Cc1ccc(NC(=O)C(=O)NCc2ccc(/C=C(/C#N)C(=O)NCc3cccnc3)o2)cc1,i,i,i,i,nt
COc1ccccc1N(C)S(=O)(=O)c1ccc(C(=O)OCC(=O)Nc2ccc(C(N)=O)cc2)cc1,nt,66,i,i,i
Cc1ccccc1NC(=O)Cc1nc(COC(=O)c2cc([N+](=O)[O-])ccc2N)cs1,nt,27,i,i,i
CCOc1ccc(CCN2C(=S)N([C@@H](CC(C)C)CN3CCCC3CN3C(=S)NC[C@@H]3Cc3ccc(O)cc3)C[C@@H]2Cc2ccc(O)cc2)cc1 (stereo partly drawn),nt,51,nt,i,i
Cc1cccc(CSCc2ccc(C(=O)NCC3CCCO3)o2)c1 (stereo not drawn),i,i,i,i,nt
Cc1nc2ccccc2c(=O)n1CCc1ccc(O)cc1,i,i,i,i,nt
Cc1ccc2nc(C)cc(Nc3ccc([N+](=O)[O-])cc3)c2c1,i,63.4,i,i,i
Cc1cc(O)c(-c2cc(C(=O)Nc3ccc(S(=O)(=O)N4CCOCC4)cc3)[nH]n2)cc1C,i,24.6,i,i,i
COc1ccc(C(=O)Nc2ccc(/C(C)=N/NC(=O)c3ccncc3)cc2)cc1,i,39.8,i,i,i
CCOc1ccc(CCNC(=O)COC(=O)COc2ccc(C(=O)CC)cc2)cc1OCC,i,i,i,i,nt
COc1ccc(Cl)cc1NC(=O)C(C)OC(=O)c1ccc(NS(=O)(=O)c2ccc3[nH]c(=O)[nH]c3c2)cc1 (stereo not drawn),nt,i,i,i,nt
CCc1ccc(NC(=O)CSc2nc3n[nH]c(C)c3c(=N)n2-c2cccc(OC)c2)cc1,i,42,i,i,i
CC(=O)OCCN1C(=O)c2cccc3cc([N+](=O)[O-])cc(c23)C1=O,nt,nt,i,nt,nt
CCOc1cccc2sc(NC(=O)c3ccc(Br)s3)nc12,i,33,i,i,i
Cn1cc(Cl)c(C(=O)Nc2nc3ccc(Cl)cc3s2)n1,i,24,i,i,i
Cc1ccccc1/C=N/Nc1ccnc2cc(Cl)ccc12,i,38,i,48,i
COc1ccc(NC(=O)CN2C(=O)NC3(CCCC3)C2=O)cc1OC,i,i,i,i,nt
O=C(C[n+]1cnn(CC(=O)c2ccc(Cl)cc2Cl)c1)c1ccc([N+](=O)[O-])cc1,i,32,i,i,i
Cc1cc(NC(=O)c2ccc3c(c2)OCCO3)ccc1NC(=O)c1ccco1,i,i,i,i,nt
Oc1ccc(CN2CCN(Cc3ccccc3)CC2)c2cccnc12,i,i,i,i,nt
COc1ccc(OCCSCc2nnc(NC(=O)Nc3ccc(Cl)cc3)s2)cc1,i,24,i,i,i
O=C(N/N=C/c1ccc(OC(=O)c2ccc(Br)cc2)cc1)c1ccncc1,i,90.1,i,i,i
O=C(CSCc1nc2c(nnn2Cc2ccc(F)cc2)c(=O)[nH]1)Nc1c(Cl)cc(Cl)cc1Cl,nt,29.1,i,i,i
COc1ccc(C(=O)CSc2nc(N)nc(SC)c2C#N)cc1,i,56,i,i,i
SMILES,DYRK1A inh,dFosB act-1,Bfl-1 A1 inh,B2AR ag,dFosB act-2
Cc1ccc(OCCC(=O)NNC(=O)c2cc(C)oc2C)cc1,i,i,i,i,nt
COc1cc(C2C(C#N)=C(N)Oc3cc(C)n(CCc4ccccc4)c(=O)c32)cc2c1OCO2 (stereo not drawn),i,68,i,i,i
C/C(=N\NC(=O)c1nnn(-c2nonc2N)c1-c1ccc2c(c1)OCO2)c1ccc(C)cc1,i,32,i,i,i
CCc1ccc2c(COC(=O)C3CSC4(C)CCC(=O)N34)cc(=O)oc2c1 (stereo not drawn),i,i,i,i,nt
CCn1cc(CN2CCC(C(=O)Nc3ccc(Oc4cccnc4)cc3)CC2)cn1,i,i,i,i,nt
CNS(=O)(=O)c1ccc(NC(=O)c2cc(-c3ccncc3)nc3ccc(Cl)cc23)cc1,i,69,i,i,i
NNc1nc(-c2ccccc2Cl)c2cc(Br)ccc2n1,i,i,i,i,nt
CCN(CC)S(=O)(=O)c1ccc(Cl)c(NC(=O)c2cc(Cl)cc(Cl)c2)c1,i,54,i,i,i
CC(NC(=O)c1c(O)c2ccccc2[nH]c1=O)c1ccccc1 (stereo not drawn),i,i,i,i,nt
Cc1ccc2c(c1)C1NC(=S)NC(C)(O2)C1C(=O)Nc1ccc(Cl)cc1 (stereo not drawn),i,40,i,i,i
